We go through eight sequences from paper PMC8384837, “Expanding the binding specificity for RNA recognition by a PUF domain”.

What all share (assay): yeast three-hybrid, YBZ-1, SC-Leu-His + 0.5 mM 3-AT, 4 days
What all share (conditions): tags: N-Gal4 AD-HA kept; label: inside an RPR1-promoter hybrid RNA with tandem MS2 sites; ssRNA

One assay concerns the target PUM1 PUF domain R5-RQV (Homo sapiens, UniProt Q14671 828-1176, C1007R;R1008Q;Q1011V). In short, it runs like this: (§1)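 The interaction score is the log change in variant frequency from input to selection. Scores were computed in log2 with a pseudocount of 1 for absent variants, using Illumina sequencing of PCR-amplified repeat regions. The input came from four days on SC-Leu and the selection from four days on SC-Leu-His + 0.5 mM 3-AT. The cells were strain YBZ-1 (LexA–MS2 coat fusion, HIS3 reporter) co-expressing Pumilio-1 PUF domain libraries and matching RNA elements from a centromeric plasmid.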

Another assay concerns the target PUM1 PUF domain R5-LNT (Homo sapiens, UniProt Q14671 828-1176, C1007L;R1008N;Q1011T). In short, it runs like this:
as §1

The target in another assay is PUM1 PUF domain R5-GVD (Homo sapiens, UniProt Q14671 828-1176, C1007G;R1008V;Q1011D). In short, it runs like this:
as §1

For another assay, the target named is T1, PUM1 PUF domain R6-QWG (Homo sapiens, UniProt Q14671 828-1176, N1043Q;Y1044W;Q1047G).
T1 sequence: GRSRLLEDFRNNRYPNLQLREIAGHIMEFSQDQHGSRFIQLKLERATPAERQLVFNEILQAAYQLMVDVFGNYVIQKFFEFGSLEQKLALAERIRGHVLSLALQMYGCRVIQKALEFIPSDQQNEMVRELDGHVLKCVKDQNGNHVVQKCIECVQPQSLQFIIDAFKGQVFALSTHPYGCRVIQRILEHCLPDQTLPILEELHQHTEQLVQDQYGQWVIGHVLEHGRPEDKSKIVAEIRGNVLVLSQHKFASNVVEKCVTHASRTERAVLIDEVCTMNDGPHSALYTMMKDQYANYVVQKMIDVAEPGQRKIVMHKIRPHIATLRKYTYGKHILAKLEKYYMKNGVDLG
In short, it runs like this:
as §1

Another assay addresses T2, PUM1 PUF domain R6-TYR (Homo sapiens, UniProt Q14671 828-1176, N1043T;Q1047R).
T2 sequence: T1 sequence with Q216T, W217Y, G220R
In short, it runs like this: as §1

In the next assay the target is PUM1 PUF domain R3-RPA (Homo sapiens, UniProt Q14671 828-1176, C935R;R936P;Q939A). In short, it runs like this: as §1
For another assay, the target named is PUM1 PUF domain R7-GVD (Homo sapiens, UniProt Q14671 828-1176, S1079G;N1080V;E1083D). In short, it runs like this: as §1
In another assay the target is PUM1 PUF domain R3-TSE (Homo sapiens, UniProt Q14671 828-1176, C935T;R936S;Q939E). In short, it runs like this: as §1
A further assay concerns the target PUM1 PUF domain R1-KKR (Homo sapiens, UniProt Q14671 828-1176, S863K;R864K;Q867R). In short, it runs like this:
as §1

Changes are numbered by the printed parent chain.

In the case of “GGCUAGAACUAGUGGAUCCCCCGGCGCCCGGCGGCUCGAGCCCGGGUAAGUGUUAAUAGUCUGCAUGCCGCCGGGCGCCAUGCCUGCAGGUCGACUCUAGAAAACAUG”, the binding signal is 4.22 log2 enrichment (interaction score) with PUM1 PUF domain R5-RQV and 4.04 log2 enrichment (interaction score) with PUM1 PUF domain R5-LNT. As to “GGCUAGAACUAGUGGAUCCCCCGGCGCCCGGCGGCUCGAGCCCGGGUAAGUGUCAAUAGUCUGCAUGCCGCCGGGCGCCAUGCCUGCAGGUCGACUCUAGAAAACAUG”, the binding signal in the assay with PUM1 PUF domain R5-RQV was 4.73 log2 enrichment (interaction score). On to “GGCUAGAACUAGUGGAUCCCCCGGCGCCCGGCGGCUCGAGCCCGGGUAAGUGUGAAUAGUCUGCAUGCCGCCGGGCGCCAUGCCUGCAGGUCGACUCUAGAAAACAUG”, for which the binding signal with PUM1 PUF domain R5-GVD is 5.11 log2 enrichment (interaction score).

In the case of “GGCUAGAACUAGUGGAUCCCCCGGCGCCCGGCGGCUCGAGCCCGGGUAAGUGUAAAUAGUCUGCAUGCCGCCGGGCGCCAUGCCUGCAGGUCGACUCUAGAAAACAUG”, the binding signal was 5.49 log2 enrichment (interaction score) with PUM1 PUF domain R6-QWG, 5.51 log2 enrichment (interaction score) in the assay with PUM1 PUF domain R6-TYR and 0.97 log2 enrichment (interaction score) with PUM1 PUF domain R3-RPA. Take “GGCUAGAACUAGUGGAUCCCCCGGCGCCCGGCGGCUCGAGCCCGGGUAAGUGAAAAUAGUCUGCAUGCCGCCGGGCGCCAUGCCUGCAGGUCGACUCUAGAAAACAUG”: in the assay with PUM1 PUF domain R6-QWG, the binding signal is 3.38 log2 enrichment (interaction score). Consider “GGCUAGAACUAGUGGAUCCCCCGGCGCCCGGCGGCUCGAGCCCGGGUAAGUUUAAAUAGUCUGCAUGCCGCCGGGCGCCAUGCCUGCAGGUCGACUCUAGAAAACAUG”, for which the binding signal with PUM1 PUF domain R7-GVD was 2.75 log2 enrichment (interaction score). With “GGCUAGAACUAGUGGAUCCCCCGGCGCCCGGCGGCUCGAGCCCGGGUAAGUGUAAGUAGUCUGCAUGCCGCCGGGCGCCAUGCCUGCAGGUCGACUCUAGAAAACAUG”, the binding signal with PUM1 PUF domain R3-TSE is 4.66 log2 enrichment (interaction score). “GGCUAGAACUAGUGGAUCCCCCGGCGCCCGGCGGCUCGAGCCCGGGUAAGUGUAAAUUGUCUGCAUGCCGCCGGGCGCCAUGCCUGCAGGUCGACUCUAGAAAACAUG”: the binding signal with PUM1 PUF domain R1-KKR is 7.39 log2 enrichment (interaction score).
